Assay results as given in PubChem BioAssay (NCATS).
Where “and” joins values, the source holds several entries; their conditions need not be identical. Equal entries are not always repeated. Inconclusive results are not listed. Some compounds were tested as several samples or in several runs, with calls that do not always agree. Calls of active or inactive are those of the source. Unless noted, calls come from the whole dose curve; as a rule, active = well fitted curve in the direction sought with a large enough effect; inconclusive = small, poorly fitted or top-dose-only effect, or another doubt; inactive = no such curve, though single readings can be large; an effect the other way counts as inactive or inconclusive.

Assays:
[1] = tested on: UISO; assay: qHTS assay to identify novel small-molecules to repurpose for Merkel cell carcinoma treatment (AID 1296009); settings: MCC and control cell lines, CellTiter-Glo viability, 72 h; series mostly up to 46 µM; note: nearly all actives have a fitted effect of over 60% in size; note: potency is the fitted concentration of half-maximal effect; for activity change, negative = cytotoxicity: % is set by controls: 0 for no effect and ±100 for the full control effect
How it was run: (§1)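 Viability readout: ATP luminescence (CellTiter-Glo) after 72 hr drug exposure at 37 degree celsius. Dose-response format was 8 points for NPC and 11 points for MIPE; data normalized to in-plate controls.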

[2] = tested on: WaGa; assay: as above; settings: MCC and control cell lines, CellTiter-Glo viability, 72 h; series mostly up to 46 µM
How it was run: as §1

[3] = tested on: C33A; assay: Primary qHTS to identify gynecologic anti-cancer compounds using libraries of approved drugs and bioactive compounds (AID 1345084); settings: Gynecologic cancer cell panel viability, ATPlite luminescence, 48 h; series mostly up to 57.5 µM; note: nearly all actives have a fitted effect of over 55% in size; note: potency is the fitted concentration of half-maximal effect; for activity change, negative = cytotoxicity: % is set by controls: 0 for no effect and ±100 for the full control effect
How it was run: (§2)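 48 h compound exposure at 37 C, 5% CO2; five-point qHTS. ATPlite luminescence readout of cell ATP.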

[4] = tested on: CASKI; assay: as above; settings: Gynecologic cancer cell panel viability, ATPlite luminescence, 48 h; series mostly up to 57.5 µM
How it was run: as §2

[5] = tested on: HeLa; assay: as above; settings: Gynecologic cancer cell panel viability, ATPlite luminescence, 48 h; series mostly up to 57.5 µM
How it was run: as §2

[6] = tested on: Hek293T; assay: as above; settings: Gynecologic cancer cell panel viability, ATPlite luminescence, 48 h, control line for the selectivity index; series mostly up to 57.5 µM
How it was run: as §2

[7] = tested on: JEG-3; assay: as above; settings: Gynecologic cancer cell panel viability, ATPlite luminescence, 48 h; series mostly up to 57.5 µM
How it was run: as §2

[8] = tested on: OV90; assay: as above; settings: Gynecologic cancer cell panel viability, ATPlite luminescence, 48 h; series mostly up to 57.5 µM
How it was run: as §2

[9] = tested on: PA-1; assay: as above; settings: Gynecologic cancer cell panel viability, ATPlite luminescence, 48 h; series mostly up to 57.5 µM
How it was run: as §2

[10] = tested on: SKOV3; assay: as above; settings: Gynecologic cancer cell panel viability, ATPlite luminescence, 48 h; series mostly up to 57.5 µM
How it was run: as §2

[11] = tested on: Es-2; assay: as above; settings: Gynecologic cancer cell panel viability, ATPlite luminescence, 48 h; series mostly up to 57.5 µM
How it was run: as §2

[12] = tested on: Tov-21-G; assay: as above; settings: Gynecologic cancer cell panel viability, ATPlite luminescence, 48 h; series mostly up to 57.5 µM
How it was run: as §2

[13] = tested on: Tov112D; assay: as above; settings: Gynecologic cancer cell panel viability, ATPlite luminescence, 48 h; series mostly up to 57.5 µM
How it was run: as §2

[14] = tested on: CAOV3; assay: as above; settings: Gynecologic cancer cell panel viability, ATPlite luminescence, 48 h; series mostly up to 57.5 µM
How it was run: as §2

[15] = Drug repurposing screens with cells derived from glioblastoma tumor samples (AID 1345199); settings: GBM patient neurospheres viability, ATP luminescence, 48 h; note: nearly all actives have a fitted effect of over 40% in size; note: potency is the fitted concentration of half-maximal effect; for activity, negative = cell killing: % is set by controls: 0 for no effect and ±100 for the full control effect
How it was run: (§3)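 Primary testing used CD133+ neurospheres from four GBM patients, seven concentrations, 48 h exposure and ATP-based viability; confirmation added three slower-growing patient lines.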

[16] = tested on: astro; assay: as above; settings: viability, ATP luminescence, 48 h; series mostly up to 45.9 µM
How it was run: as §3

[17] = target: Nuclear receptor subfamily 1 group I member 2 (Rattus norvegicus) (UniProt Q9R1A7); assay: qHTS assay for small molecule activators of the rat pregnane X receptor (rPXR) signaling pathway (AID 651751; call rule not given here; note: 0% is about no effect); settings: rPXR reporter cells, luciferase (One-Glo), 24 h
Chain of Nuclear receptor subfamily 1 group I member 2 (Rattus norvegicus) (Q9R1A7 whole entry, looked up): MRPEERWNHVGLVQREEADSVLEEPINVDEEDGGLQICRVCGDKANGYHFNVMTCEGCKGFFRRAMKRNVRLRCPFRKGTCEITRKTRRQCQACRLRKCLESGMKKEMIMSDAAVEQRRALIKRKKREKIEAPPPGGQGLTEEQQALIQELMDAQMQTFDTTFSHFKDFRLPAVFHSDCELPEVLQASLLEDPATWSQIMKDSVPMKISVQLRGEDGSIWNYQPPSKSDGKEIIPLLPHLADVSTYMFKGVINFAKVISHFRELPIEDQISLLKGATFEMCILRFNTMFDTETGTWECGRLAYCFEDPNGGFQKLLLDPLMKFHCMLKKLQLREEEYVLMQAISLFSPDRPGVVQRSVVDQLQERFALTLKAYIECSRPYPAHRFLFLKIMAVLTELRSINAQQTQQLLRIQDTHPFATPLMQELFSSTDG

[18] = qHTS assay to identify inhibitors of the type 1 interferon - major histocompatibility complex class I in skeletal muscle: Counter screen cell viability and HiBit confirmation (AID 1347412); settings: iHSKM muscle cells + IFN-b, HiBiT or CellTiter-Glo, 24 h; Potency: HiBiT; Viability, at 45.9 µM (top of the series); note: % is set by controls: 0 for no effect and ±100 for the full control effect; nearly all actives have a fitted effect of over 60% in size
How it was run: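 Myoblasts (C25cl48, HLA-B HiBiT) seeded in medium without dexamethasone, IFN-b 4 ng/ml added except unstimulated columns; 1 hr later compounds pinned (12-pt 1:3, top 46 uM final). Incubated 24 hrs, lysed 10 min, luminescence measured.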

[19] = qHTS assay for small molecule activators of the human pregnane X receptor (PXR) signaling pathway (AID 720659; call rule not given here; note: 0% is about no effect)
[20] = at 45.9 µM (top of the series), tumour line B
[21] = at 45.9 µM (top of the series), tumour line D
[22] = at 46 µM (top of the series), tumour line A
[23] = at 46.1 µM (top of the series), tumour line C

COc1cc(F)c(F)c(Nc2ccc(I)cc2F)c1NS(=O)(=O)C1(C[C@H](O)CO)CC1
active: Potency [8] 2.51 µM
inactive: Potency [1] | Potency [2] | Potency [3] | Potency [4] | Potency [5] | Potency [6] | Potency [7] | Potency [9] | Potency [10]

Cc1ccnc(NS(=O)(=O)c2ccc(NC(=O)Nc3ccc(S(=O)(=O)Nc4nccc(C)n4)cc3)cc2)n1
inactive: Potency [1] | Potency [2] | Potency [3] | Potency [4] | Potency [11] | Potency [5] | Potency [6] | Potency [7] | Potency [8] | Potency [9] | Potency [10] | Potency [12] | Potency [13]

Cc1csc(NC(=O)c2sc3nc4c(c(C(F)(F)F)c3c2N)CCC4)n1
active: Potency [14] 1.12 µM | Potency [11] 2.51 µM | Potency [5] 2.82 µM | Potency [6] 3.55 µM | Potency [8] 12.6 µM | Potency [12] 3.55 µM | Potency [13] 11.2 µM
inactive: Potency [1] | Potency [2]

O=C(c1cc(Cc2n[nH]c(=O)c3ccccc23)ccc1F)N1CCN(C(=O)C2CC2)CC1
active: Potency [1] 16.6 µM
inactive: Potency [3] | Potency [4] | Potency [11] | Potency [5] | Potency [6] | Potency [7] | Potency [8] | Potency [9] | Potency [12] | Potency [13]

O=NN(CCCl)C(=O)NCCCl
inactive: Potency [1] | Potency [2] | Potency [3] | Potency [4] | Potency [11] | Potency [5] | Potency [7] | Potency [8] | Potency [9] | Potency [10] | Potency [12] | Potency [13] | activity, negative = cell killing [15, 20] -7.98% | activity, negative = cell killing [15, 21] -22.2% | activity, negative = cell killing [15, 22] -13.2% | activity, negative = cell killing [15, 23] -21% | Potency [16] | max response [17] -1.45%

Cc1n[nH]c(C)c1Cc1sc2c(c1C(=O)N1C[C@H](O)CO1)c(=O)n(C)c(=O)n2CC(C)C
inactive: Potency [1] | Potency [2] | Potency [3] | Potency [4] | Potency [11] | Potency [5] | Potency [6] | Potency [7] | Potency [8] | Potency [9] | Potency [10] | Potency [12] | Potency [13]

Cc1cc2c(C(C)C)c(O)c(O)c(C=O)c2c(O)c1-c1c(C)cc2c(C(C)C)c(O)c(O)c(C=O)c2c1O
inactive: Potency [4] | Potency [11] | Potency [7] | Potency [12] | Potency [13] | Potency [18] | outcome [19]
active: Potency [1] 21.1 µM | Potency [2] 23.7 µM

COc1cc(Nc2ncc3c(n2)-c2ccc(Cl)cc2C(c2c(F)cccc2OC)=NC3)ccc1C(=O)O
active: Potency [2] 0.148 µM | Potency [14] 31.6 µM
25.1 µM (active) and inactive: Potency [10]
inactive: Potency [1] | Potency [11] | Potency [5] | Potency [6] | Potency [7] | Potency [9] | Potency [12] | Potency [13] | Potency [18]
28.2 µM (active) and inactive: Potency [3] | Potency [8]

Clc1ccc(Nc2nnc(Cc3ccncc3)c3ccccc23)cc1
active: Potency ([15]; tumour line A) 12.6 µM and 7.08 µM
inactive: Potency [1] | Potency [3] | Potency [14] | Potency [4] | Potency [11] | Potency [5] | Potency [6] | Potency [7] | Potency [8] | Potency [9] | Potency [10] | Potency [12] | Potency [13] | activity, negative = cell killing [15, 20] -12.8% and 0.35% | activity, negative = cell killing [15, 23] -11.6% and 1.14%

O=C(Nc1cccnc1)N1CCC(Cc2cccc(Oc3ccc(C(F)(F)F)cn3)c2)CC1
active: Potency [1] 16.6 µM
inactive: Potency [14] | Potency [5] | Potency [9]

CN1CCN(CCCN2c3ccccc3Sc3ccc(C(F)(F)F)cc32)CC1
inactive: Potency [1] | Potency [2] | Potency [3] | Potency [5] | Potency [7] | Potency [12] | activity, negative = cell killing [15, 23] -24.2%
active: Potency [8] 11.2 µM | Potency [10] 14.1 µM | Potency ([15]; tumour line A) 2.51 µM | Potency ([15]; tumour line B) 15.8 µM | Potency ([15]; tumour line D) 6.31 µM | Potency [16] 25.1 µM

C[C@H](NC(=O)Cc1cc(F)cc(F)c1)C(=O)N[C@@H]1C(=O)N(C)c2ccccc2-c2ccccc21
inactive: Potency [1] | Potency [3] | Potency [4] | Potency [11] | Potency [5] | Potency [6] | Potency [7] | Potency [8] | Potency [9] | Potency [10] | Potency [12] | Potency [13]

CC[C@H](Nc1ncnc2nc[nH]c12)c1nc2cccc(F)c2c(=O)n1-c1ccccc1
inactive: Potency [1] | activity change, negative = cytotoxicity [3] -4.71% [at 11.6 µM] | activity change, negative = cytotoxicity [4] -22.6% [at 11.6 µM] | activity change, negative = cytotoxicity [11] -27.1% [at 11.6 µM] | activity change, negative = cytotoxicity [5] -8.83% [at 11.6 µM] | activity change, negative = cytotoxicity [6] -17.7% [at 11.6 µM] | activity change, negative = cytotoxicity [7] -10.7% [at 11.6 µM] | activity change, negative = cytotoxicity [8] -4.59% [at 11.6 µM] | activity change, negative = cytotoxicity [9] 0.976% [at 11.6 µM] | activity change, negative = cytotoxicity [12] -9.1% [at 11.6 µM] | activity change, negative = cytotoxicity [13] -0.869% [at 11.6 µM]

O=c1[nH]cnc2[nH]ncc12
inactive: Potency [1] | Potency [2] | Potency [3] | Potency [14] | Potency [4] | Potency [11] | Potency [5] | Potency [7] | Potency [8] | Potency [9] | Potency [10] | Potency [12] | Potency [13] | activity, negative = cell killing [15, 20] -5.74% | activity, negative = cell killing [15, 21] -0.0406% | activity, negative = cell killing [15, 22] -9.81% | activity, negative = cell killing [15, 23] 7.88% | Potency [16] | max response [17] 2.04% | outcome [19]
